Experimental data from PubChem BioAssay (NCI).
This is part of a sample that, as a whole, favours compounds with a hit. Of some 83,000 tested, about 20% had one in any assay.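 The test compound was applied at a single concentration to cells in 96-well plates for 48 hours, and percent growth was recorded.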 A number with no mark means an inactive call. Activity calls are given as the source filed them. How the source made its calls: active means growth percent below 10; inactive means the rest.

test system: 786-0 renal; assay: NCI-60 one-dose screen, 48 h (100 = growth as untreated, 0 = no growth, -100 = all killed); details: 10 µM

| SMILES | growth |
| --- | --- |
| CC(=O)Nc1ccc2c(c1)C(=O)c1cccc(C(=O)O)c1-2 | 105% |
| COc1ccc(N=Nc2cc(OC)c(OC)c(OC)c2)cc1 | 98.2% |
| COc1cc2cc(Oc3ccc(NC(=O)Nc4ccc(Cl)c(C(F)(F)F)c4)cc3)c(C)nc2cc1OC | -21.1% (active) |
| COc1cccc(-c2nc3sccn3c2-c2cccc(S(C)(=O)=O)c2)c1 | 100% |
| COc1cc(-c2nn(-c3cccc(NC(=O)CCN4CCN(Cc5ccccc5)CC4)c3)cc2-c2ccncc2)ccc1Cl | -59.9% (active) |
| O=C(O)c1cc([N+](=O)[O-])ccc1Oc1ccccc1 | 104% |
| CCN(CC)CCCC(C)N=C(C1=C(C(=NC(C)CCCN(CC)CC)c2cccc(OC)c2)C(=O)NC1=O)c1cccc(OC)c1 (stereo not drawn) | -8.78% (active) |
| O=[N+]([O-])c1cc(Cl)cc(Cl)c1O | 99.9% |
| O=C(CN1CCN(C(=O)c2ccccc2)CC1)Nc1ccccc1SCc1ccccc1 | 79.3% |
| CC(=O)Oc1cc(OC(C)=O)c2ccccc2c1OC(C)=O | 103% |
| CCOC(=O)c1cc(C(=O)c2ccc(F)cc2F)n2ccccc12 | 90.6% |
| CN1CCN(CCCn2c(=O)c3sc4ncccc4c3n3nnc(-c4ccccc4)c23)CC1 | 5.36% (active) |
| O=C(CCl)Nc1ccc(Cc2ccc(NC(=O)CCl)cc2)cc1 | -20.2% (active) |
| COc1cc(/C=C2\CCCC3=C2N=C2SC(C)=CN2C3c2cc(OC)c(OC)c(OC)c2)cc(OC)c1OC (stereo not drawn) | -18.1% (active) |
| Oc1cccc(-c2nc3sccn3c2-c2ccncn2)c1 | 95.7% |

test system: COLO 205 colon; assay: as above; details: 10 µM

| SMILES | growth |
| --- | --- |
| NS(=O)(=O)Oc1ccc(-c2ccc3sccc3c2)cc1 | 114% |
| C=C(C)[C@@H]1CC[C@]2(COCCC#N)CC[C@]3(C)[C@H](CC[C@@H]4[C@@]5(C)Cc6c([nH]c7ccccc67)C(C)(C)[C@@H]5CC[C@]43C)[C@@H]12 | -42.8% (active) |
| O=S(=O)(Oc1ccc(-c2ccc3sccc3c2)cc1)c1ccc(F)cc1 | 111% |
| Cc1nn(-c2ccccc2)c2nc(Cl)c(C=O)c(-c3ccccc3)c12 | 121% |
| Cc1ccc(S(=O)(=O)N/N=C2\CCCc3ccccc32)cc1 | 115% |
| COc1ccc(-c2cc(-c3ccc(OC)c(OC)c3)nc(SCCCC(=O)NO)n2)cc1 | -12.4% (active) |
| CC(C)C[C@H](NC(=O)Cn1cccc(CNC(=O)c2ccccc2)c1=O)B(O)O | 30.6% |
| CC[C@@H](C(=O)[C@@H](C)[C@@H](O)[C@H](C)[C@@H]1O[C@@H]([C@@H](CC)C(=O)O)CC[C@@H]1C)C1O[C@]2(C=CC(=O)[C@]3(CC[C@@](C)([C@H]4CC[C@](O)(CC)[C@H](C)O4)O3)O2)[C@H](C)C[C@@H]1C (stereo partly drawn) | 10.1% |
| CCOC(=O)/C(=C(\C)N)C1CC(=O)NC1=O (stereo not drawn) | 109% |
| COc1cc(-c2nn(-c3cccc(NC(=O)CCNc4ccc(N5CCOCC5)cc4)c3)cc2-c2ccncc2)ccc1Cl | 1.38% (active) |
| CC(=O)N[C@H](C(=O)N[C@@H](CCCNC(=N)N)C(=O)N[C@@H](CCCCN)C(=O)N[C@@H](CCCNC(=N)N)C(=O)N[C@]1(C)CCCCCC/C=C\CCC[C@@](C)(C(=O)N[C@@H](CCCNC(=N)N)C(=O)N[C@@H](CCC(=O)O)C(=O)N[C@@H](CC(C)C)C(=O)N[C@H](C(=O)N[C@@H](CCC(=O)O)C(N)=O)C(C)C)NC(=O)[C@H](CCC(N)=O)NC(=O)[C@H](CC(C)C)NC(=O)[C@H](CC(C)C)NC(=O)[C@H](CCCNC(=N)N)NC(=O)[C@H](CCCNC(=N)N)NC(=O)[C@H](CC(C)C)NC1=O)C(C)C | -29.5% (active) |
| O=C1c2ccccc2C(=O)c2c1ccc1c(=O)n(-c3ccccc3C(F)(F)F)nnc21 | 8.51% (active) |
| Cc1c(Cl)cccc1NC(=O)CCCl | 107% |
| COc1cc(-c2csc(NC(=O)Nc3cc(C(F)(F)F)cc(C(F)(F)F)c3)n2)cc(OC)c1OC | 0.569% (active) |
| Nc1ccn(Cc2nnc(CCC(=O)c3nc4ccccc4[nH]3)o2)c(=O)n1 | 103% |
| O=C1C=C(Nc2cccc(Br)c2)c2ccccc2C1=O | 104% |
| COc1cccc(N=Nc2cccc(OC)c2)c1 | 107% |
| C=CCN(CC=C)C(=O)[C@H](CC)[C@@H]1CC[C@@H](C)[C@@H]([C@H](C)[C@@H](O)[C@@H](C)C(=O)[C@H](CC)C2O[C@]3(C=C[C@@H](O)[C@]4(CC[C@@](C)([C@H]5CC[C@](O)(CC)[C@H](C)O5)O4)O3)[C@H](C)C[C@@H]2C)O1 (stereo partly drawn) | -62.4% (active) |
